High-throughput results: PubChem, Bradner/Qi Labs at DFCI
CBX7 inh – CBX7 chromodomain binding inhibitors, primary screen, biochemical, AlphaScreen; Chromobox protein homolog 7 (Homo sapiens), O95931; AlphaScreen His6-CBX7 / biotin-H3K27me3 peptide binding; active compounds read low; normalised signal (fraction of DMSO) (no concentration beside the values); 1.1% of 66,000 active; AID 1224903, 2016; in the data active = normalised signal below about 0.5
Target sequence (O95931 whole entry, looked up): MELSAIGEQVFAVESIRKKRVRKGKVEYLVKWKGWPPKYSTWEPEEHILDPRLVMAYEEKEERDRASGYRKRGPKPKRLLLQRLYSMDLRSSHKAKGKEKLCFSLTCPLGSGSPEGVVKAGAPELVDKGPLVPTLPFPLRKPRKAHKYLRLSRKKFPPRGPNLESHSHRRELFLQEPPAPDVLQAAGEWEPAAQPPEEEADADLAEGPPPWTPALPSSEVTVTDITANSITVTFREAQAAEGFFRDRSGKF
Numbers without * were called inactive; ! = repeats disagree. This is one part of a sample in which hits are shown more often than they occur.

SMILES	CBX7 inh
COc1ccccc1-c1cc2nc(C)c(CCC(=O)Nc3cccc(C)c3C)c(C)n2n1	1.06
CCOc1cc2c(cc1OCC)C1C(C(=O)Nc3ccccc3C)c3ccccc3C(=O)N1CC2 (stereo not given)	1.06
O=C(CSc1nnc(CNC(=O)c2cccs2)o1)NCc1ccc2c(c1)OCO2	0.983
CCN1CCCC1CNC(=O)c1ccc2nc(N3CCC(C)CC3)sc2c1 (stereo not given)	0.955
COc1cc(/C=C/c2cc(C(F)(F)F)[nH]c(=O)n2)ccc1OCc1ccccc1F	1.02
O=C(Nc1ccc2oc(-c3ccncc3)nc2c1)c1ccc(-c2ccc(F)cc2)o1	0.405*
COc1ccccc1C(=O)N1CC(=O)Nc2ccc(F)cc2C1c1ccccc1 (stereo not given)	1.09
CCOc1ccc(NCC(O)Cn2c(C)c(C)c3ccccc32)cc1 (stereo not given)	0.432*
COc1cccc(-c2nc(-c3cccs3)c(-c3cccs3)[nH]2)c1	0.92
Cc1ccccc1CSc1nc2ccc(Cl)cc2[nH]1	1.07
Cc1ccc(NC2c3ccccc3C(=O)N2c2ccc(Cl)cn2)cc1F (stereo not given)	1.18
Cc1cc(NC(=O)C2CCCN(S(=O)(=O)c3cccc4cccnc34)C2)ccc1Br (stereo not given)	0.996
COc1ccc2cc(CCNC(=O)c3ccc(C(F)(F)F)cc3)c(=O)[nH]c2c1	0.939
CN1CCN(c2nc3ccccc3nc2NS(=O)(=O)c2ccc(Br)cc2)CC1	0.831
COc1ccc(C(=O)N2CC(=O)Nc3ccc(C)cc3C2c2ccc(F)cc2)cc1 (stereo not given)	0.741
COc1cc(C(=O)Nc2nc(-c3ccccn3)cs2)cc(OC)c1OC	0*
CC(C)c1ccc2oc(-c3ccc(NC(=O)c4ncn[nH]4)cc3)nc2c1	0.0257*
COc1ccccc1OCCCCc1c(C)n[nH]c1C	0.973
O=C(Nc1cccc2cccnc12)c1ccccc1O	1.04
Cc1ccc(CCNC(=O)c2cc(Sc3nnc(C)s3)nc3ccccc23)cc1	1.1
CCN(CC)c1ccc(NC2c3ccccc3C(=O)N2c2ccc(Cl)cn2)c(C)c1 (stereo not given)	0.065*
CCCc1ccc(Oc2cn[nH]c2-c2ccc(OCC)c(C)c2O)cc1	0.807
O=C(CCN1CCCC1)Nc1ccc(OCc2ccccc2)cc1	1.07
CCCCN(CC)CCCNC(=O)c1cc(-c2ccc(OCC)cc2)nc2ccccc12	1.19
CCCN(C(=O)CCc1nc(-c2ccc(C)cc2)no1)c1ccccc1C	1.14
SMILES	CBX7 inh
Ic1ccc(-c2csc(Nc3ccc4ccccc4c3)n2)cc1	0.877
CC(C)Oc1ccc(-c2cc(C(=O)Nc3ccc(S(N)(=O)=O)cc3)c3ccccc3n2)cc1	1.02
COc1ccc(CCNc2oc(COc3ccc(C)cc3)nc2C#N)cc1OC	0.482*
CCCc1noc(-c2cc(-c3ccncc3)nc3ccccc23)n1	0.436*
Cc1cccc(N2CCN(CCNC(=O)C3CCN(c4nnc(-n5cccc5)s4)CC3)CC2)c1C	1.09
COc1ccc2nc(SCC(=O)Nc3ccc(C(C)C)cc3)[nH]c2c1	0.996
CCN1CCN(c2ncc(C(=O)NCCOC)c3ccccc23)CC1	1.57
COc1cccc(C(=O)Nc2c(C(=O)Nc3ccccc3F)oc3ccccc23)c1	1.1
CCOc1ccc(NC2c3ccccc3C(=O)N2c2cccnc2)cc1 (stereo not given)	0.898
CCOc1ccc(NC2c3ccccc3C(=O)N2Cc2ccccc2Cl)cc1 (stereo not given)	0.703
CC(C)c1ccc2oc(-c3ccc(NC(=O)c4ccccc4F)cc3)nc2c1	1.03
Cc1ccc(CNC(=O)c2ccc3c(c2)N(Cc2cc(C)ccc2C)C(=O)c2ccccc2S3)cc1	0.96
CCc1ccc2oc(-c3ccc(NC(=O)c4ccccc4)cc3)nc2c1	0.849
O=C(CC(C(=O)N1CCc2ccccc21)n1ccnc1)NC1CC1 (stereo not given)	1.02
Oc1ccc(-c2nc3cnccn3c2Nc2ccc(Cl)cc2)cc1	1.1
CCCn1cnc2cc(NCc3cccc(OC)c3)ccc21	0.563
CC1CC(C)CN(C(=O)c2cn(C3CCCC3)c(=O)c3c2c2ccccc2n3C)C1 (stereo not given)	1.01
COc1ccc(Nc2nc(-c3sc(N)nc3C)cs2)cc1	0.314*
CCN(C(=O)Cc1nc(N)n[nH]1)C1(C(=O)Nc2ccc(OC)cc2)CCCCC1	0.631
CCOc1ccc2nc(N3CCCC(C(=O)N4CCN(Cc5ccccc5)CC4)C3)sc2c1 (stereo not given)	0.716
COc1ccc(NS(=O)(=O)c2ccc3c(c2)NC(=O)CC(=O)N3)c(OC)c1	0.988
COc1ccc(S(=O)(=O)NCCc2c(C)[nH]c3ccc(C)cc23)cc1OC	0.631
C=CCn1c(=O)c(C(=O)Nc2ncccn2)c(O)c2ccccc21	0.745
CC(=O)Nc1ccc(Nc2nc(-c3sc(C)nc3C)cs2)cc1	0.864
Cc1ccc(-c2ccc(=O)n(CC(=O)NCCCOC(C)C)n2)cc1	0.993
SMILES	CBX7 inh
Brc1cccc(-c2nc3ccccn3c2Nc2ccc3c(c2)OCCO3)c1	0.438*
Cc1ccc(C(=O)CC2(O)C(=O)N(Cc3ccc(Cl)cc3)c3ccccc32)cc1 (stereo not given)	0.732
Cc1ccc(S(=O)(=O)Nc2ccccc2CNc2cccc3cccnc23)cc1	0.921
Cc1ccccc1Nc1c(-c2ccc(N3CCOCC3)cc2)nc2c(C)cccn12	0.828
CCCCN(C)CCNS(=O)(=O)c1ccc2c(c1)CCN2C(=O)C1CCC1	1.11
Cc1cccc(NC2c3ccccc3C(=O)N2c2ccc(Cl)cn2)c1C (stereo not given)	0.927
COc1ccc(C)cc1S(=O)(=O)NCCc1c(C)[nH]c2ccccc12	0.874
COc1cccc(CNc2sc3c(c2C(=O)Nc2cc(OC)ccc2OC)CCCC3)c1	0.767
COc1cc2c(C(=O)N(C)c3ccc(C(C)C)cc3)cn(CC(C)C)c(=O)c2cc1OC	1.09
COc1ccc(CCNc2nc(-c3ccc(Cl)cc3)cs2)cc1OC	0.915
Cc1ccccc1NC(=O)C1CCC(CNS(=O)(=O)c2cccc3cccnc23)CC1 (stereo not given)	1.01
COc1ccc(N2CCN(C3CC(=O)N(c4ccc(OC)cc4)C3=O)CC2)cc1 (stereo not given)	0.953
Cc1ccc2c(c1)N(CCCC(=O)NC1CCCC1)C(=O)CO2	1.01
Cc1ccc(Nc2c(-c3ccccn3)nc3cc(C)ccn23)cc1	0.000961*
Cc1ccc(-c2noc(CN3CCOCC3)n2)cc1	1.33
CN1CCN(CCCNC(=O)C2CCCN(c3nnc(-n4cccc4)s3)C2)CC1 (stereo not given)	0.958
COc1ccc(Nc2c(-c3ccccn3)nc3ccc(Br)cn23)cc1	0.838
COc1ccccc1NC(=O)Cn1nc(Cc2ccncc2)c2ccccc2c1=O	1.01
Cc1ccc2c(c1)C(c1ccc(F)cc1)N(C(=O)CC(C)C)CC(=O)N2 (stereo not given)	0.932
Cc1nn(CC(O)Cn2c(C)c(C)c3ccccc32)c(C)c1Br (stereo not given)	0.436*
CC(=O)N1c2ccc(S(=O)(=O)NCCN3CCN(c4ccccc4F)CC3)cc2CC1C (stereo not given)	1.06
Cc1cccc(OCc2nc(C#N)c(NCc3ccc4c(c3)OCO4)o2)c1	0.432*
O=C(CCCN1C(=O)c2cccnc2C1=O)Nc1cccc(Cl)c1	0.798
Cc1ccccc1NCC(O)Cn1c(C)c(C)c2ccccc21 (stereo not given)	0.812
O=C(Nc1ccc2oc(-c3ccncc3)nc2c1)c1ccc(-c2ccc(Cl)cc2)o1	0.966
CC1CCCN(S(=O)(=O)c2ccc3[nH]c(=O)cc(C(=O)NCCCN4CCCCC4)c3c2)C1 (stereo not given)	1.06
O=[N+]([O-])c1ccc(-c2cn(-c3ccccc3NCc3ccccc3)cn2)o1	0.483*
CCOC(=O)c1ccc(NC(=O)c2cc3c(n(-c4ccc(C)cc4)c2=O)CCCC3=O)cc1	1.37
CCc1ccc(NC(=O)Cn2cc(S(=O)(=O)c3ccc(Cl)cc3)c(=O)c3ccccc32)cc1	0.982
COc1cccc(CNS(=O)(=O)c2ccc3c(c2)n(C)c(=O)c(=O)n3C)c1	1.04
